Results as given in PubChem BioAssay (Tox21).
Records with an inconclusive call do not appear. Calls of active or inactive are those of the source. Unless noted, the call rests on the fitted dose curve; in most records, active means well fitted curve in the direction sought with a large enough effect in the repeat runs; inconclusive means weak or mixed curves; inactive means no such curve, though single readings can be large; an effect the other way counts as inactive or inconclusive.

Tests used:
[1] = qHTS assay for small molecules that induce genotoxicity in human embryonic kidney cells expressing luciferase-tagged ATAD5 (AID 651632); further: nearly all actives have a fitted effect of over 15% in size
In short: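 Genotoxicity read-out via ATAD5-luciferase: HEK293T cells, 16 hr compound incubation at 37C, Amplite detection.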

[2] = qHTS assay for small molecule agonists of the p53 signaling pathway - cell viability (AID 651633; calls by dose curve;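 further: p53RE-bla HCT reporter cells with a stable beta-lactamase p53 reporter; series mostly up to about 83 µM; nearly all actives have a fitted effect of over 30% in size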)
In short: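 p53RE-bla cells, seeded at 4,000 per well and rested 5 h at 37 C/5% CO2, received compounds in DMSO for 16 h at 37 C. CellTiter-Glo was then added, and luminescence was read after 30 min at room temperature to gauge cytotoxicity.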

[3] = qHTS assay for small molecules that induce genotoxicity in human embryonic kidney cells expressing luciferase-tagged ATAD5 - cell viability (AID 651634; calls by dose curve; further: nearly all actives have a fitted effect of over 25% in size)
In short: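 Live-cell protease activity (CellTiter-Fluor, fluorescence) indicates viability. HEK293T cells with luciferase-tagged ATAD5; 15.5 hr compound treatment at 37C.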

[4] = qHTS assay for small molecule disruptors of the mitochondrial membrane potential - cell viability (AID 720634; calls by dose curve;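 further: human HepG2 liver cancer cells; series mostly up to about 83 µM; nearly all actives have a fitted effect of over 20% in size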)
In short: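 Human hepatoma HepG2 cells were treated for 1 hr with test chemicals, then given m-MPI dye and CellTiter-Glo. Cell viability reflects luminescence proportional to cellular ATP.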

[5] = qHTS assay to test for compound auto fluorescence at 590 nm (red) in HepG2 cells (AID 720674)
In short: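 Intrinsic compound fluorescence in the red window (Ex/Em 540/590 nm) is measured in attached HepG2 cells exposed for 1 hr, DMSO vehicle as baseline, benchmarked to Rose Bengal sodium.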

[6] = qHTS assay to test for compound auto fluorescence at 535 nm (green) in HepG2 cells (AID 720675)
[7] = qHTS assay to test for compound auto fluorescence at 460 nm (blue) in HEK293 cells (AID 720678)
In short: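 Blue-channel (Ex/Em 405/460 nm) intensity measured in HEK293 cultures after overnight compound exposure at 37C; signal expressed relative to triamterene. Cells plated 2,000 per well in 10% dialyzed FBS medium and allowed 4-5 hr to attach.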

[8] = qHTS assay to test for compound auto fluorescence at 590 nm (red) in HEK293 cells (AID 720679)
In short: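 Red-channel autofluorescence (Ex/Em 540/590 nm; Rose Bengal sodium reference) was measured after overnight 37C, 5% CO2 exposure of attached HEK293 cells, 2,000 per well in medium with 10% dialyzed FBS.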

[9] = qHTS assay for small molecule disruptors of the mitochondrial membrane potential (AID 720635); further: potency means the concentration at half of the fitted maximal effect
In short: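 HepG2 cells (2,000/well) attached overnight at 37C, then took compound for 1 hr at 37C, 5% CO2. Mito-MPS dye was added for 30 min; fluorescence was read at 490/535 nm (monomers) and 540/590 nm (aggregates).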
On the % scale 0 is the no-effect control and ±100 the full control effect.

c1ccc(CCCc2ccccn2)cc1
inactive: Potency [1] | Potency [2] | Potency [3] | Potency [4] | outcome [5] | outcome [6] | Potency [7] | outcome [8]

C/C=C1\C(=O)C[C@H]2[C@@H]3CCC4=CC(=O)CC[C@]4(C)[C@H]3CC[C@]12C
inactive: Potency [1] | Potency [2] | Potency [3] | Potency [4] | outcome [5] | outcome [6] | Potency [7] | outcome [8]

CC(=O)c1ccc(C)cc1
inactive: Potency [1] | Potency [2] | Potency [3] | Potency [4] | outcome [5] | outcome [6] | Potency [7] | outcome [8]

OC[C@H]1O[C@@H]2O[C@H]3[C@H](O)[C@@H](O)[C@@H](O[C@H]4[C@H](O)[C@@H](O)[C@@H](O[C@H]5[C@H](O)[C@@H](O)[C@@H](O[C@H]6[C@H](O)[C@@H](O)[C@@H](O[C@H]7[C@H](O)[C@@H](O)[C@@H](O[C@H]8[C@H](O)[C@@H](O)[C@@H](O[C@H]9[C@H](O)[C@@H](O)[C@@H](O[C@H]1[C@H](O)[C@H]2O)O[C@@H]9CO)O[C@@H]8CO)O[C@@H]7CO)O[C@@H]6CO)O[C@@H]5CO)O[C@@H]4CO)O[C@@H]3CO
inactive: Potency [1] | Potency [2] | Potency [3] | Potency [4] | outcome [5] | outcome [6] | outcome [8]

CCCCCCOC(=O)CC(CC(=O)OCCCCCC)(OC(=O)CCC)C(=O)OCCCCCC
inactive: Potency [1] | Potency [2] | Potency [3] | Potency [4] | outcome [5] | outcome [6] | Potency [7] | outcome [8]

CCC(C)(C)C1CCC(OC)CC1 (stereo not drawn)
inactive: Potency [1] | Potency [3] | Potency [4] | outcome [5] | outcome [6] | Potency [7] | outcome [8]

O=C(O)c1ccccc1-c1ccc(C(F)(F)F)cc1
inactive: Potency [1] | Potency [3] | Potency [4] | outcome [5] | outcome [6] | Potency [7] | outcome [8]

C#CC(O)C(CC)CCCC (stereo not drawn)
inactive: Potency [1] | Potency [2] | Potency [3] | Potency [4] | outcome [5] | outcome [6] | Potency [7] | outcome [8]

CC/C=C\C#N
inactive: Potency [1] | Potency [2] | Potency [3] | Potency [4] | outcome [5] | outcome [6] | Potency [7] | outcome [8]

CCCC=O
inactive: Potency [2] | Potency [3] | Potency [4] | Potency [9] | outcome [5] | outcome [6] | Potency [7] | outcome [8]

C1=C\CC/C=C\CC/C=C\CC/1
inactive: Potency [1] | Potency [2] | Potency [3] | outcome [5] | outcome [6] | Potency [7] | outcome [8]

CCOC(=O)Cn1c(=O)sc2cccc(Cl)c21
inactive: Potency [1] | Potency [2] | Potency [3] | Potency [4] | outcome [5] | outcome [6] | Potency [7] | outcome [8]

CC(C)(C)CC(C)(C)N
inactive: Potency [1] | Potency [3] | Potency [4] | Potency [9] | outcome [5] | outcome [6] | Potency [7] | outcome [8]

CN(C)C(=O)C(CCN1CCC(O)(c2ccc(Cl)cc2)CC1)(c1ccccc1)c1ccccc1
inactive: Potency [1] | Potency [4] | outcome [5] | outcome [6] | outcome [8]

C=CC(=O)N1CCOCC1
inactive: Potency [1] | Potency [2] | Potency [3] | outcome [5] | outcome [6] | Potency [7] | outcome [8]

NCCNC(=O)c1ccc(Cl)cn1
inactive: Potency [1] | Potency [2] | Potency [3] | Potency [4] | outcome [5] | outcome [6] | Potency [7] | outcome [8]

CCCCCCCCN(C)CCCCCCCC
inactive: Potency [1] | Potency [2] | Potency [3] | Potency [4] | outcome [5] | outcome [6] | Potency [7] | outcome [8]

CCCc1ccccc1O
active: Potency [9] 27.3 µM
inactive: Potency [1] | Potency [3] | outcome [5] | outcome [6] | outcome [8]

C=C(C)C(=O)OCCCCCCCCCCCCCCCCCC
inactive: Potency [1] | Potency [2] | Potency [3] | fluorescence, relative to Rose Bengal [5] -0.0569% [at 18.6 µM] | fluorescence, % of fluorescein control [6] -0.0046% [at 18.6 µM] | fluorescence, % of triamterene [7] -0.0754% [at 18.6 µM] | fluorescence, % of fluorescent control [8] 0.299% [at 18.6 µM]

O=S(=O)(c1cccc2cnccc12)N1CCCNCC1
inactive: Potency [1] | Potency [2] | Potency [4] | outcome [5] | outcome [6] | Potency [7] | outcome [8]

CCCC(=O)O[C@]1(C(=O)CCl)[C@@H](C)C[C@H]2[C@@H]3CCC4=CC(=O)C=C[C@]4(C)[C@@]3(F)C(=O)C[C@@]21C
inactive: Potency [1] | Potency [3] | Potency [4] | outcome [5] | outcome [6] | Potency [7] | outcome [8]
active: Potency [9] 23.7 µM

NC(=O)c1c(Cl)cccc1Cl
inactive: Potency [1] | Potency [3] | Potency [4] | outcome [5] | outcome [6] | Potency [7] | outcome [8]

Cc1ccccc1Br
inactive: Potency [1] | Potency [2] | Potency [3] | Potency [4] | outcome [5] | outcome [6] | Potency [7] | outcome [8]

CNc1ncnc2nc[nH]c12
inactive: Potency [2] | Potency [3] | Potency [4] | outcome [5] | outcome [6] | outcome [8]
active: Potency [9] 2.48 µM

C(=C(c1ccccc1)c1ccccc1)c1ccccc1
active: Potency [9] 30.6 µM
inactive: Potency [1] | Potency [3] | Potency [4] | outcome [5] | outcome [6] | Potency [7] | outcome [8]

CN(C)C(=O)Nc1ccccc1
inactive: Potency [1] | Potency [3] | Potency [4] | outcome [5] | outcome [6] | Potency [7] | outcome [8]
